High-throughput results (PubChem)
The sample as a whole holds a higher share of hits than the screen did.
Pf apPOL block = Pf-apPOL inhibitors, biochemical, fluorescence. Recombinant Pf-apPOL, molecular beacon fluorescence, 1.5 h. inhibition, % at 10 µM. Plasmodium falciparum apicoplast DNA polymerase (apPOL). actives 0.25% (n = 210,000)
mHTT-CaM PPI inh = mutant huntingtin-calmodulin interaction inhibitors – biochemical, AlphaScreen, primary screen. P42858. AlphaScreen His-mHTT/GST-CaM binding, luminescence. inhibition, % at 15 µM. actives 3.6% (n = 190,000). AID 1671202, 2021
Target sequence (P42858 whole entry, looked up, change not shown): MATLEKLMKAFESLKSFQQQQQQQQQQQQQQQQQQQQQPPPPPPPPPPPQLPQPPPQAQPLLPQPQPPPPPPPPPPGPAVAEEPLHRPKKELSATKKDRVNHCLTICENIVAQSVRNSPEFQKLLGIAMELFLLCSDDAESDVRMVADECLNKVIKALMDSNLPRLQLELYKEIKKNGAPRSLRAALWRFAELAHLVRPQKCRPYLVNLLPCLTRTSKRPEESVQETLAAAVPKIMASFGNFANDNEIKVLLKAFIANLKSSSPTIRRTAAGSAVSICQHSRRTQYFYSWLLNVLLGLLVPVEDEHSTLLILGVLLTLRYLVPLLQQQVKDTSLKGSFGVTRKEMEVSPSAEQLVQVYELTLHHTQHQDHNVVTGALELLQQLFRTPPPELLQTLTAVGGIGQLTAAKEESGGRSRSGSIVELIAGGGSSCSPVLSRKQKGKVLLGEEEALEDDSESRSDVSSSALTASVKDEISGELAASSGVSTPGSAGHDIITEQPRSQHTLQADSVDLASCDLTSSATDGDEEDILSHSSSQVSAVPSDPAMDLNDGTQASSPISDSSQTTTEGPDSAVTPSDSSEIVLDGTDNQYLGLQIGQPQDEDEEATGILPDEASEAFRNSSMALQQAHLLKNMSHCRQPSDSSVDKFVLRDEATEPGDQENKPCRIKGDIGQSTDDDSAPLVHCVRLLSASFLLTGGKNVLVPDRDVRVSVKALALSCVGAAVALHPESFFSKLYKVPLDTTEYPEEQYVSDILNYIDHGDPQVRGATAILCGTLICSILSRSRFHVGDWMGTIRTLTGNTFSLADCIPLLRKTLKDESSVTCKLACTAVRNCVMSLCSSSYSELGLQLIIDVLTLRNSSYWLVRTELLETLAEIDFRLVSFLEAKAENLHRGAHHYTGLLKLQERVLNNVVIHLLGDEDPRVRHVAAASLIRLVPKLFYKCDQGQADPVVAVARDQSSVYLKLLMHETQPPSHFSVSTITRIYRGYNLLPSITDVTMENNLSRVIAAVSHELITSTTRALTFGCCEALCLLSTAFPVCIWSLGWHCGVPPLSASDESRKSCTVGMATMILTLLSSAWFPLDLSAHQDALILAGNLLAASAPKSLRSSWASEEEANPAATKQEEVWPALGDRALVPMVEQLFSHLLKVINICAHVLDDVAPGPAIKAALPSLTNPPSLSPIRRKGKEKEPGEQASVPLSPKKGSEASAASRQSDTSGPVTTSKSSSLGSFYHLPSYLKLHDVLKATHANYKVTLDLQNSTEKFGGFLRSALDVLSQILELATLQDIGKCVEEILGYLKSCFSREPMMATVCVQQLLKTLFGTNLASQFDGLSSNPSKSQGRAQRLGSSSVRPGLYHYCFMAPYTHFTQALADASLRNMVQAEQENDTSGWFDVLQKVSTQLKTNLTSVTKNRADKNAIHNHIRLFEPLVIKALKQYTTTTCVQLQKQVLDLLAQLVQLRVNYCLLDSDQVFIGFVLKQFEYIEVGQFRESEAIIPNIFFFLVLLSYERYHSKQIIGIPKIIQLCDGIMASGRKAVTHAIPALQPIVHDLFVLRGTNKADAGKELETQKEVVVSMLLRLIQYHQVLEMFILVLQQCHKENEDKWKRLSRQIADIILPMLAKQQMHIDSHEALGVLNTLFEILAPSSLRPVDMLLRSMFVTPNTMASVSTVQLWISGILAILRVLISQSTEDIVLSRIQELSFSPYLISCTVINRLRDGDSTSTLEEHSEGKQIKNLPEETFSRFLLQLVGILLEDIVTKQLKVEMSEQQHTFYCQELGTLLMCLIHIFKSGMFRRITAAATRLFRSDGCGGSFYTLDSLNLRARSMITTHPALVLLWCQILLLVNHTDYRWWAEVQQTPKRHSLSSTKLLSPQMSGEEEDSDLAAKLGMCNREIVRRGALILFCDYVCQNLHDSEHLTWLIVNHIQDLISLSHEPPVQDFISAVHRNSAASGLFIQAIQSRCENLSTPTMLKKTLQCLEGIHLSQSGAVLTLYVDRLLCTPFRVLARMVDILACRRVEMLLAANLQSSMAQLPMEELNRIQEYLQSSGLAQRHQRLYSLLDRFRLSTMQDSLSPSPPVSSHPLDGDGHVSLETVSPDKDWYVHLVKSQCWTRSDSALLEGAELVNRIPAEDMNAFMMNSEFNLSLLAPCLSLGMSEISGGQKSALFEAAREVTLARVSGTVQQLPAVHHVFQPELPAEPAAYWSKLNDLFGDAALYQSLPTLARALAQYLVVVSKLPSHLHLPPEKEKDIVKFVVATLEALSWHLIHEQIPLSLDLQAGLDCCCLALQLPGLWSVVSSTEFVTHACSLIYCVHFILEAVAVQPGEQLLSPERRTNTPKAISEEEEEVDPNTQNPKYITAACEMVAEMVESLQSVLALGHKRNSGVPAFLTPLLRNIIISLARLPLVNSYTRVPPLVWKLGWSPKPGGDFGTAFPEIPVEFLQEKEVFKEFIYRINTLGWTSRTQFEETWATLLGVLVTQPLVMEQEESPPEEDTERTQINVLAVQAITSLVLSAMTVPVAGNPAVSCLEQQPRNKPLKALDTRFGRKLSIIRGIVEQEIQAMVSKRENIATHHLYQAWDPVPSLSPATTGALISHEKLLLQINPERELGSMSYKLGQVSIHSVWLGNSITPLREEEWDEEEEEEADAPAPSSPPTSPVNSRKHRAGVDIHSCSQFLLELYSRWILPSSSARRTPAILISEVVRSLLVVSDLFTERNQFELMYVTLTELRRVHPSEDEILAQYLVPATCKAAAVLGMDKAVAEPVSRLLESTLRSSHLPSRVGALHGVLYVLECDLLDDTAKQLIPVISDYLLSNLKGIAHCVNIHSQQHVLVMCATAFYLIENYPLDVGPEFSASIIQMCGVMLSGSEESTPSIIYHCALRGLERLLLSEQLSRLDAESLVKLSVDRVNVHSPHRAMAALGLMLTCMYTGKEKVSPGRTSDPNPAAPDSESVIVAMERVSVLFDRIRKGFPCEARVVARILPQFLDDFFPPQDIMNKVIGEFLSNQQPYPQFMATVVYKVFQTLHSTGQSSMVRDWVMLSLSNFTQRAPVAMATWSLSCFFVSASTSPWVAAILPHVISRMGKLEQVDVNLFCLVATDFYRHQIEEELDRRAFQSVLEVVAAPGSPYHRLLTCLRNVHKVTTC
Large screens that a line does not name were inactive. No stated cut-off is given here; in the data, active means inhibition above about 50%; inactive means the rest.

Cc1ccc(NC(=O)Cn2nc(N(C)C)c3ccccc3c2=O)cc1Cl	mHTT-CaM PPI inh 80
COc1cccc(NC(=O)c2ccccc2Cl)c1	none
CC1=C(C(N)=O)C(c2ccco2)C(C#N)=C(SCC(=O)Nc2cccc(Cl)c2C)N1 (stereo not drawn)	none
COc1ccc(C2Sc3ccccc3NC3=C2C(=O)c2ccccc23)cc1OC (stereo not drawn)	mHTT-CaM PPI inh 69.2
CCOc1ccc(N2C(=O)C(N3C(=O)c4ccccc4C3=O)C2c2cccc(OC)c2)cc1 (stereo not drawn)	none
OCCn1c(-c2ccc(Cl)c(Cl)c2)csc1=Nc1ccccc1	mHTT-CaM PPI inh 100
O=C1CC2C(CC(OC(=O)c3ccc(-c4ccccc4)cc3)C2CO)O1 (stereo not drawn)	none (no result: mHTT-CaM PPI inh)
Cc1nc2nc(CC(=O)NCc3ccccc3)nn2c(C)c1Cc1cccc(Cl)c1	mHTT-CaM PPI inh 63
COc1ccccc1/C=C/C1=NC(=C\c2cccnc2)/C(=O)O1	none
Cc1ccnc(N2CCC(C(=O)N3CCN(c4cccc(C)c4C)CC3)CC2)n1	none
Cc1ccc(C2CC(c3ccco3)=Nc3ccccc3S2)cc1 (stereo not drawn)	mHTT-CaM PPI inh 64
COc1ccc(-c2csc(=Nc3ccccc3)n2CCO)cc1	none
Cc1cc(C)c(O)c(N=Cc2cccc([N+](=O)[O-])c2O)c1	none
COc1cc(/C=C2\C(=O)NN(c3ccc(C)c(C)c3)C2=O)cc(OC)c1OC	none
NCCCCCCNC(=O)c1c(O)c2cccc3c2n(c1=O)CC3	mHTT-CaM PPI inh 100
CC(C)(C)C(=O)OCC(N)=NOC(=O)c1cccs1	none (no result: mHTT-CaM PPI inh)
Cc1nc(C)c(-c2csc(Nc3ccc(N)cc3)n2)s1	mHTT-CaM PPI inh 87
COc1cccc(C(=O)N2CCC(n3c(C4CCCC4)nc4cccnc43)C2)c1 (stereo not drawn)	none
CCCCCCN1C[C@H](n2cc(COC(=O)c3ccccc3)nn2)[C@@H](O)C[C@@H]1c1ccc(Cl)cc1	none
CCOc1ccc(-c2nc3s/c(=C\c4cc(Br)ccc4OC)c(=O)n3n2)cc1	Pf apPOL block 55
Cc1cc(C)nc(Nc2nc(C(=O)N3CCN(c4ccccn4)CC3)cs2)n1	none
Cc1ccccc1CC(=O)N1CCC2(CC1)NC(=O)N(Cc1ccccc1)C2=O	none
COc1ccc(C2CC(=O)C3=C(C2)Nc2ccccc2NC3c2ccc(Cl)s2)cc1OC (stereo not drawn)	mHTT-CaM PPI inh 56
c1ccc(Cn2cnnc2C2CCN(CC3CC3)CC2)cc1	none
CN(c1ccc(F)cc1)S(=O)(=O)c1ccc2[nH]cc(C(=O)O)c(=O)c2c1	none
COc1cc(O)c(C(CCN2CCCC(C)C2)c2ccc3c(c2)OCO3)c(OC)c1 (stereo not drawn)	none
Cc1cc(NC(=O)c2ccc(C)c(C)c2)no1	none
COc1ccc(C2=CC(c3cccc(Br)c3)n3nc(CCCO)nc3N2)cc1OC (stereo not drawn)	mHTT-CaM PPI inh 53
Cc1nnc(N2C(=O)C(O)=C(C(=O)c3ccco3)C2c2cccc([N+](=O)[O-])c2)s1 (stereo not drawn)	none
O=C1C(Nc2ccc(O)cc2)=CC(=NS(=O)(=O)c2cccs2)c2ccccc21	mHTT-CaM PPI inh 94.0
O=S(=O)(NCCCCCc1nc2ccccc2[nH]1)c1ccc(Cl)c(Cl)c1	mHTT-CaM PPI inh 66
CCN(CC)CCN(C)Cc1cccc(F)c1	none
CCc1noc(-c2cccnc2N2CCCN(C(=O)Cc3ccc(F)cc3)CC2)n1	none
COc1ccc(Br)cc1C=C1Oc2c(ccc(O)c2CN2CCN(CCO)CC2)C1=O	none
Cc1sc2ncn(CC(=O)NCC(=O)NCc3cccnc3)c(=O)c2c1C	none
COc1cc(/C=C2\C(=O)NC(=O)N(c3ccc(C)cc3)C2=O)ccc1O	none
Cc1nnsc1C(=O)N1CCN(c2ccc(F)cc2)CC1	none (no result: mHTT-CaM PPI inh)
c1ccc2c(C3Nc4cccc5cccc(c45)N3)cccc2c1	mHTT-CaM PPI inh 77.1 (no result: Pf apPOL block)
CCc1ccc(NC(=O)N2CC3CCCN3c3ccccc32)cc1 (stereo not drawn)	mHTT-CaM PPI inh 91
O=C1NN(c2ccc(F)cc2)C(=O)/C1=C/c1cccc([N+](=O)[O-])c1	none
Cc1ccccc1CN1C(=O)C(=O)c2cc(Cl)ccc21	mHTT-CaM PPI inh 51
Clc1ccc(-c2cn3nc(-c4ccccc4)sc3n2)cc1	none
CC(=O)N1c2c(cc(Br)cc2S(=O)(=O)N2CCc3ccccc32)CC1C (stereo not drawn)	none
COc1ccc(C(=O)Nc2ccc(I)cc2)c(OC)c1	none
COC(=O)C1=C(C)NC(=O)CC1c1ccccc1[N+](=O)[O-] (stereo not drawn)	none (no result: mHTT-CaM PPI inh)
Cc1ccc(C(Nc2ccccn2)c2ccc3ccc(C)nc3c2O)cc1 (stereo not drawn)	mHTT-CaM PPI inh 72.0
Cc1ccc2c(c1)c1c3n2CCN(C=O)C3CCC1 (stereo not drawn)	none
CCCc1cc(NCCCN(CC)CC)n2c(nc3ccccc32)c1C#N	none
CCOc1ccc(S(=O)(=O)N=C(Nc2ccccn2)c2ccccc2)cc1	none
Cc1cc(C(=O)Nc2ccc(NC(=O)c3ccccc3)cc2)ccc1[N+](=O)[O-]	none
COc1cc(OC)c(NC(=O)C2CCn3c(nc4ccccc43)C2)cc1Cl (stereo not drawn)	none
CCS(=O)(=O)c1ncc(Cl)c(C(=O)Nc2ccc(Oc3ccccc3)cc2)n1	mHTT-CaM PPI inh 98
N#Cc1cccc(CN2CCCC(c3nc(-c4ccncc4)n[nH]3)C2)c1 (stereo not drawn)	none
CCc1ccc(NC(=O)N2CCc3nc(-c4ccc(F)cc4)ncc3C2)cc1	none
CCc1ccc2nc(C)cc(C(=O)N3CCOCC3)c2c1	none
COc1ccccc1C1CC(c2ccc(F)cc2)=NN1C(=O)CN1CCCCC1 (stereo not drawn)	mHTT-CaM PPI inh 100.2
CCn1c(=O)cc(C)c2ccc(OCC(=O)Nc3ccccc3F)cc21	none
Cc1cc(Cl)ccc1-n1c(CCC(=O)O)ccc1-c1cccs1	mHTT-CaM PPI inh 68
Cc1ccccc1Cn1c(=N)n(CC(O)c2ccc(Cl)c(Cl)c2)c2ccccc21 (stereo not drawn)	mHTT-CaM PPI inh 100
CCC/C=C/c1ccc(CN2C(C)C(=O)N(Cc3cn(CCOCOC)nn3)CCS2(=O)=O)cc1 (stereo not drawn)	none
CCCCN(CC)S(=O)(=O)c1ccc(C(=O)Nc2nc(-c3ccccn3)cs2)cc1	mHTT-CaM PPI inh 96
COc1ccc(-c2c3c(=O)n(C)c(=O)n(C)c3cn2Cc2ccccc2)cc1	none
O=C(Nc1nc2ccccc2s1)C1CC(=O)N(c2ccc(Br)cc2)C1 (stereo not drawn)	mHTT-CaM PPI inh 60
N#CC1=C(S)NC(O)(c2ccccc2)C([n+]2ccc3ccccc3c2)C1c1cccc(F)c1 (stereo not drawn)	mHTT-CaM PPI inh 69
COc1ccccc1C(CCNS(=O)(=O)c1ccccc1)c1ccc2c(c1)OCO2 (stereo not drawn)	none
O=C(NC1=NCCS1)C12CC3CCC(CC(C3)C1)C2	none
Nc1ccc2c(c1)/C(=C/c1ccccc1)c1ccccc1-2	mHTT-CaM PPI inh 100
Cc1nnc2ccc(-c3noc(Cc4ccc(Cl)cc4)n3)cn12	none
COc1ccc(C2CC(c3c(-c4ccccc4)c4cc(Br)ccc4[nH]c3=O)=NO2)cc1 (stereo not drawn)	none
O=C(Nc1ccccn1)c1cc(Br)ccc1Cl	none
Cc1ccc(C2=NN(C(=O)CN3CCOCC3)C(c3cc(C)ccc3C)C2)c(C)c1 (stereo not drawn)	mHTT-CaM PPI inh 65.4
O=C1OCCN1C(=O)[C@H]1[C@H](c2ccc([N+](=O)[O-])cc2)C(c2ccc(F)cc2)=NN1c1ccc(Br)cc1	mHTT-CaM PPI inh 65
CCN(CC)Cc1c(O)ccc2c(=O)c(-c3ccc(OC)c(OC)c3)c(C(F)(F)F)oc12	none
COc1ccc(-n2nc(C(=O)Nc3ccc(F)cc3)c3ccccc3c2=O)c(OC)c1	none
O=C(NCCN1CCCC1)c1cc2n(n1)CCCN(Cc1ccc(Cl)cc1)C2=O	none
CN(C)CCCN1c2ccccc2Sc2ccc(Cl)cc21	none (no result: mHTT-CaM PPI inh)
